Measured values reported in PubChem BioAssay AID1159580 (chemical genetic matrix, 2015).
The whole screen tested about 5,500 compounds, of which about 2,000 (36%) were called active. Another 18% or so got no clear call; they are omitted. Rule as the data show it: active = normalized growth mostly below about 0.91 (no sharp cut-off); inconclusive = no clear call, values can overlap the other calls; inactive = mostly above about 0.92. The list shows a part of the results.

Assay: chemical genetic growth profiling, strain panel (AID 1159580);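 also: tested at 20 µM; growth read once vehicle control cultures reached saturation at 30 °C; 1 = growth at the plate median or of vehicle wells; lower values mean less growth of the strain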
Details: growth OD

Measured: normalized growth

O=C(O)c1cc2cc(Cl)ccc2[nH]1
inactive: S. cerevisiae deletion strains, locus YJR075W, strain HOC1, stronger effect = lower value 1.05 | S. cerevisiae deletion strains, locus YKL009W, strain mrt4, stronger effect = lower value 1.01 | S. cerevisiae deletion strains, locus YKL068W, stronger effect = lower value 0.98 | S. cerevisiae deletion strains, locus YKL085W, strain MDH1 (second series), stronger effect = lower value 1.02 | S. cerevisiae deletion strains, locus YKL085W, strain MDH1, stronger effect = lower value 1.02 | S. cerevisiae deletion strains, locus YKL160W, strain elf1, stronger effect = lower value 1 | S. cerevisiae deletion strains, locus YKL190W, strain CNB1, stronger effect = lower value 1.01 | S. cerevisiae deletion strains, locus YKR001C, strain vps1, stronger effect = lower value 0.984 | S. cerevisiae deletion strains, locus YKR026C, strain gcn3, stronger effect = lower value 0.963 | S. cerevisiae deletion strains, locus YKR091W, strain srl3, stronger effect = lower value 0.994 | S. cerevisiae deletion strains, locus YLL001W, strain dnm1, stronger effect = lower value 0.966 | S. cerevisiae deletion strains, locus YLL026W, stronger effect = lower value 0.98 | S. cerevisiae deletion strains, locus YLL041C, strain sdh2, stronger effect = lower value 0.988 | S. cerevisiae deletion strains, locus YLR027C, strain aat2, stronger effect = lower value 0.992 | S. cerevisiae deletion strains, locus YLR039C, strain RIC1, stronger effect = lower value 1.04 | S. cerevisiae deletion strains, locus YLR058C, strain SHM2, stronger effect = lower value 1.01 | S. cerevisiae deletion strains, locus YLR102C, strain apc9, stronger effect = lower value 0.98 | S. cerevisiae deletion strains, locus YLR113W, strain HOG1, stronger effect = lower value 0.944 | S. cerevisiae deletion strains, locus YLR221C, strain rsa3, stronger effect = lower value 0.991 | S. cerevisiae deletion strains, locus YLR258W, strain gsy2, stronger effect = lower value 0.989 | S. cerevisiae deletion strains, locus YLR262C, strain YPT6 (second series), stronger effect = lower value 0.994 | S. cerevisiae deletion strains, locus YLR262C, strain YPT6, stronger effect = lower value 1.06 | S. cerevisiae deletion strains, locus YLR268W, strain sec22, stronger effect = lower value 1 | S. cerevisiae deletion strains, locus YLR320W, strain mms22, stronger effect = lower value 0.987 | S. cerevisiae deletion strains, locus YLR330W, strain CHS5, stronger effect = lower value 1 | S. cerevisiae deletion strains, locus YLR342W, strain FKS1 (second series), stronger effect = lower value 1.01 | S. cerevisiae deletion strains, locus YLR342W, strain FKS1, stronger effect = lower value 0.991 | S. cerevisiae deletion strains, locus YLR357W, strain rsc2, stronger effect = lower value 0.953 | S. cerevisiae deletion strains, locus YLR370C, strain arc18, stronger effect = lower value 0.981 | S. cerevisiae deletion strains, locus YLR371W, strain rom2, stronger effect = lower value 0.98 | S. cerevisiae deletion strains, locus YLR384C, strain iki3, stronger effect = lower value 0.986 | S. cerevisiae deletion strains, locus YLR418C, strain cdc73, stronger effect = lower value 0.991 | S. cerevisiae deletion strains, locus YML016C, strain PPZ1, stronger effect = lower value 1 | S. cerevisiae deletion strains, locus YML032C, strain rad52, stronger effect = lower value 0.977 | S. cerevisiae deletion strains, locus YML120C, strain ndi1, stronger effect = lower value 0.984 | S. cerevisiae deletion strains, locus YML124C, strain tub3, stronger effect = lower value 0.987 | S. cerevisiae deletion strains, locus YMR058W, strain fet3, stronger effect = lower value 0.985 | S. cerevisiae deletion strains, locus YMR078C, strain ctf18, stronger effect = lower value 0.977 | S. cerevisiae deletion strains, locus YMR125W, strain sto1, stronger effect = lower value 0.959 | S. cerevisiae deletion strains, locus YMR129W, stronger effect = lower value 0.993 | S. cerevisiae deletion strains, locus YMR205C, strain PFK2, stronger effect = lower value 0.956 | S. cerevisiae deletion strains, locus YMR223W, strain ubp8, stronger effect = lower value 0.983 | S. cerevisiae deletion strains, locus YMR231W, strain pep5, stronger effect = lower value 0.989 | S. cerevisiae deletion strains, locus YMR263W, strain SAP30, stronger effect = lower value 1.02 | S. cerevisiae deletion strains, locus YMR307W, strain GAS1, stronger effect = lower value 1.02 | S. cerevisiae deletion strains, locus YNL067W, strain RPL9B, stronger effect = lower value 1.03 | S. cerevisiae deletion strains, locus YNL071W, strain lat1, stronger effect = lower value 0.994 | S. cerevisiae deletion strains, locus YNL128W, strain TEP1, stronger effect = lower value 1.03 | S. cerevisiae deletion strains, locus YNL153C, strain GIM3, stronger effect = lower value 1.03 | S. cerevisiae deletion strains, locus YNL183C, strain NPR1, stronger effect = lower value 0.866 | S. cerevisiae deletion strains, locus YNL209W, strain ssb2, stronger effect = lower value 0.991 | S. cerevisiae deletion strains, locus YNL233W, strain BNI4, stronger effect = lower value 1.01 | S. cerevisiae deletion strains, locus YNL248C, strain rpa49, stronger effect = lower value 0.991 | S. cerevisiae deletion strains, locus YNL250W, strain rad50, stronger effect = lower value 0.971 | S. cerevisiae deletion strains, locus YNL271C, strain bni1, stronger effect = lower value 0.969 | S. cerevisiae deletion strains, locus YNL298W, strain CLA4, stronger effect = lower value 0.978 | S. cerevisiae deletion strains, locus YNL307C, strain MCK1, stronger effect = lower value 0.979 | S. cerevisiae deletion strains, locus YNL322C, strain KRE1 (second series), stronger effect = lower value 0.984 | S. cerevisiae deletion strains, locus YNL322C, strain KRE1, stronger effect = lower value 1.01 | S. cerevisiae deletion strains, locus YNR049C, strain mso1, stronger effect = lower value 0.983 | S. cerevisiae deletion strains, locus YNR052C, strain pop2, stronger effect = lower value 0.989 | S. cerevisiae deletion strains, locus YOL006C, strain TOP1, stronger effect = lower value 1.05 | S. cerevisiae deletion strains, locus YOL012C, strain htz1 0.817 | S. cerevisiae deletion strains, locus YOL147C, strain pex11, stronger effect = lower value 0.981 | S. cerevisiae deletion strains, locus YOR001W, strain rrp6, stronger effect = lower value 1.01 | S. cerevisiae deletion strains, locus YOR061W, strain CKA2, stronger effect = lower value 1.01 | S. cerevisiae deletion strains, locus YOR069W, strain VPS5, stronger effect = lower value 0.996 | S. cerevisiae deletion strains, locus YOR070C, strain gyp1, stronger effect = lower value 0.986 | S. cerevisiae deletion strains, locus YOR080W, strain dia2, stronger effect = lower value 0.981 | S. cerevisiae deletion strains, locus YOR083W, strain WHI5, stronger effect = lower value 1 | S. cerevisiae deletion strains, locus YOR106W, strain vam3, stronger effect = lower value 0.999 | S. cerevisiae deletion strains, locus YOR136W, strain idh2, stronger effect = lower value 0.992 | S. cerevisiae deletion strains, locus YOR144C, strain elg1, stronger effect = lower value 0.989 | S. cerevisiae deletion strains, locus YOR184W, strain ser1, stronger effect = lower value 0.967 | S. cerevisiae deletion strains, locus YOR231W, strain MKK1, stronger effect = lower value 0.926 | S. cerevisiae deletion strains, locus YOR265W, strain rbl2, stronger effect = lower value 0.99 | S. cerevisiae deletion strains, locus YOR270C, strain vph1, stronger effect = lower value 0.984 | S. cerevisiae deletion strains, locus YOR290C, strain snf2, stronger effect = lower value 0.992 | S. cerevisiae deletion strains, locus YOR316C, strain cot1, stronger effect = lower value 0.983 | S. cerevisiae deletion strains, locus YPL051W, strain arl3, stronger effect = lower value 0.991 | S. cerevisiae deletion strains, locus YPL055C, strain LGE1, stronger effect = lower value 1.06 | S. cerevisiae deletion strains, locus YPL078C, strain atp4, stronger effect = lower value 0.997 | S. cerevisiae deletion strains, locus YPL106C, strain sse1, stronger effect = lower value 0.966 | S. cerevisiae deletion strains, locus YPL240C, strain hsp82, stronger effect = lower value 0.998 | S. cerevisiae deletion strains, locus YPL241C, strain CIN2, stronger effect = lower value 1.01 | S. cerevisiae deletion strains, locus YPL256C, strain CLN2, stronger effect = lower value 0.935 | S. cerevisiae deletion strains, locus YPR119W, strain clb2, stronger effect = lower value 0.983 | S. cerevisiae deletion strains, locus YPR141C, strain kar3, stronger effect = lower value 0.976 | S. cerevisiae deletion strains, locus YPR163C, strain tif3, stronger effect = lower value 0.991 | S. cerevisiae deletion strains, locus YPR167C, strain met16, stronger effect = lower value 0.986 | S. cerevisiae deletion strains, strain wtn01, stronger effect = lower value 0.992 | S. cerevisiae strains, strain wild type, stronger effect = lower value 1.01
